# Assay: small molecules boosting NK-mediated OVCAR3 lysis – imaging, primary NK cells, calcein-AM imaging, primary screen (AID 1508625);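 also: compound given to NK cells 16 h before adding targets at 1.5 to 1 ratio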;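 as to z-score: more negative robust z means stronger NK killing of tumor cells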
# Settings: OVCAR3 lysis by primary NK cells, at 5 µM; z-score: measured here: robust Z-score, single-point normalisation
structure (smiles),measurement,value
CCOc1cccc(C(O)CNC)c1 (configuration not stated),"corrected activity, negative = more killing",0.0567%
same,z-score,0.0176
CC12CN3CN(C1)CC(C)(C3)C2=NN,"corrected activity, negative = more killing",-6.15%
same,z-score,-2.42
O=c1cccc2n1C[C@H]1C[C@@H]2CN(Cc2ccccc2F)C1,"corrected activity, negative = more killing",-2.76%
same,z-score,-1.43
COc1ccccc1CC(C)NC1CCCc2c1[nH]c1ccc([N+](=O)[O-])cc21 (configuration not stated),"corrected activity, negative = more killing",2.84%
same,z-score,1.24
COc1cccc(CCNCc2ccc(C)cc2C)c1,"corrected activity, negative = more killing",-4.05%
same,z-score,-1.29
O=[N+]([O-])c1ccccc1CNCCc1cccc(F)c1,"corrected activity, negative = more killing",-3.35%
same,z-score,-1.06
CC(Cc1ccccc1F)NC1CCCc2c1[nH]c1ccc([N+](=O)[O-])cc21 (configuration not stated),"corrected activity, negative = more killing",-1.36%
same,z-score,-0.594
FC(F)(F)c1ccc(CNCCc2ccc3c(c2)OCO3)cc1,"corrected activity, negative = more killing",-3.37%
same,z-score,-1.07
Cc1ccc(OCC(=O)N2CCN(C3CCCCC3)CC2)cc1,"corrected activity, negative = more killing",-3.64%
same,z-score,-1.62
O=[N+]([O-])c1ccc(NCCc2ccccc2)c2ncccc12,"corrected activity, negative = more killing",1.61%
same,z-score,0.498
C=CCON=C(CCC)C1C(=O)CC(C)(C)C(C(=O)OC)C1=O (configuration not stated),"corrected activity, negative = more killing",-4.48%
same,z-score,-1.77
CCC(C)N1CCN(Cc2cccc(Cl)c2)CC1 (configuration not stated),"corrected activity, negative = more killing",-0.307%
same,z-score,-0.137
CCCC12CN3CCN(CC(C3)C1O)C2 (configuration not stated),"corrected activity, negative = more killing",0.145%
same,z-score,0.0449
CCOP(=S)(OCC)SCC(=O)c1c(O)cc(C)oc1=O,"corrected activity, negative = more killing",-2.68%
same,z-score,-1.01
CCN(CC)CCCn1c(=S)[nH]c2cc(Cl)ccc2c1=O,"corrected activity, negative = more killing",-4.51%
same,z-score,-1.2
O=S1(=O)CC2(N3CCOCC3)CCCCC21 (configuration not stated),"corrected activity, negative = more killing",-5.53%
same,z-score,-1.76
CCCCCn1c(=O)c(C(=O)Nc2cccc(OC)c2)c(O)c2ccccc21,"corrected activity, negative = more killing",-0.341%
same,z-score,-0.108
Cc1cnc2cccc[n+]2c1C,"corrected activity, negative = more killing",0.645%
same,z-score,0.254
COc1ccc(C2(CN)CCCC2)cc1OC,"corrected activity, negative = more killing",-1.26%
same,z-score,-0.675
CCOC(=O)CN1C(=O)NC2(CCN(C)CC2)C1=O,"corrected activity, negative = more killing",-3.8%
same,z-score,-1.02
O=c1c2ccccc2nc(-c2ccco2)n1-c1ccc(Cl)cc1,"corrected activity, negative = more killing",-0.835%
same,z-score,-0.329
